ADAM10 inh: human ADAM10 inhibitors, primary screen, biochemical, QFRET, HTS. Disintegrin and metalloproteinase domain-containing protein 10 (Homo sapiens), O14672. recombinant ADAM10, EDANS/DABCYL FRET peptide cleavage, 3 h. inhibition, % at 7 µM. 370,000 compounds, 0.62% hits. AID 720582, 2013;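 active = inhibition above a per-campaign cutoff equal to the mean of compounds falling between control-based bounds plus 3 SD, cut at about 20% in these data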
PLC-gamma1 inh: PLC-gamma1 enzyme inhibitors, primary screen, biochemical, fluorescence, purified enzyme. fluorogenic substrate. inhibition, % at 12.2 µM. 370,000 compounds, 0.84% hits. AID 720700, 2013; in the data active = inhibition above about 9.5%
sPLA2-III inh: human group III sPLA2 inhibitors, primary screen, biochemical, QFRET, BODIPY PC-A2 liposome substrate. QFRET BODIPY PC-A2 liposome hydrolysis, fluorescence. inhibition, % at 12.2 µM. 370,000 compounds, 0.56% hits. AID 743126, 2013;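 active = inhibition above mean plus 3 SD of compounds lying within the high and low control bounds, cut at about 19% in these data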
PLCb3 inh: human PLC-beta3 inhibitors, primary screen, biochemical, fluorescence; Purified PLC-beta3, fluorogenic substrate; inhibition, % at 12.2 µM; 370,000 compounds, 0.18% hits; AID 720704, 2013
KLK7 zymogen act: proKLK7 zymogen activators, primary screen, biochemical, fluorescence intensity | purified proKLK7, EDANS-DABCYL substrate fluorescence; 100% is mature enzyme control, 0% vehicle | 370,000 compounds, 0.9% hits | Kallikrein-7 (Homo sapiens), P49862 | activation, % at 7 µM;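 active = activation above the mean of all tested compounds plus 3 SD, computed per campaign excluding outliers beyond control limits, cut at about 13% in these data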
ADAM17 inh: ADAM17 inhibitors, primary screen, biochemical, QFRET; Disintegrin and metalloproteinase domain-containing protein 17 (Homo sapiens), P78536; recombinant ADAM17, EDANS/DABCYL FRET peptide cleavage; inhibition, % at 6.95 µM; 370,000 compounds, 0.83% hits; AID 720648, 2013;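 active = inhibition above the mean of compounds lying between control limits plus 3 SD, set per campaign, cut at about 8.5% in these data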
PLCg1 ctr: PLC-gamma1 enzyme inhibitors, counter-screen for PLC-beta3 inhibitor project, biochemical, fluorescence; shares compounds with PLC-gamma1 inh; purified PLC-gamma1, fluorogenic substrate; inhibition, % at 12.3 µM; 3,300 compounds, 3.1% hits; AID 743258, 2014; in the data active = inhibition above about 9.5%
PLCbeta3 conf: PLC-beta3 inhibitor confirmation, biochemical, fluorescence, purified enzyme; shares compounds with PLC-gamma1 inh; fluorogenic substrate fluorescence; inhibition, % at 12.3 µM; 3,300 compounds, 1% hits; AID 743261, 2014
Large screens that a line does not name were inactive (follow-up assays come after a bar, where shown). Only some compounds are listed: those with a hit (about 3.4% of all), similar ones and a draw of the others. Rule as the data show it, unless noted: active = inhibition above about 11%; inactive = the rest.

CCOc1ccc(NC(=O)NCc2ccc3c(c2)OCO3)cc1	PLC-gamma1 inh 9.5 | PLCg1 ctr inactive | PLCbeta3 conf inactive
CCC(=O)N(Cc1cc(=O)[nH]c2ccccc12)c1ccccc1OC	PLC-gamma1 inh 11.7 | PLCg1 ctr inactive | PLCbeta3 conf inactive
CCOC(=O)N1CCC(NS(=O)(=O)c2ccc3c(c2)CCN3C(C)=O)CC1	PLC-gamma1 inh 12 | PLCg1 ctr inactive | PLCbeta3 conf inactive
COc1cc(OC)c(S(=O)(=O)Nc2ccccc2NC(=O)CN2CCOCC2)cc1NC(C)=O	PLC-gamma1 inh 14.6 | PLCg1 ctr inactive | PLCbeta3 conf inactive
COc1cc2c(c(O)c1OC)C1Cc3ccc(OC)c(OC)c3CN1CC2 (stereo unspecified)	none
COc1cccc(C2/C(=C(/O)c3ccc4c(c3)OCO4)C(=O)C(=O)N2CCN2CCOCC2)c1 (stereo unspecified)	none
O=C(COc1ccc(/C=N/NC(=O)c2ccncc2)cc1)Nc1cccc([N+](=O)[O-])c1	none
O=S1(=O)C=CCN1Cc1cn(Cc2cccc(C(F)(F)F)c2)nn1	none
C=CC[C@]1(O)C(=O)N(c2ccccc2)c2ccccc21	none
Cc1cc(C)c(NC(=O)Nc2ccccc2)c(Cl)c1	PLCb3 inh 13 | PLCg1 ctr inactive | PLCbeta3 conf inactive
CCOc1ccc(NC(=O)C2CCN(c3nnnn3-c3ccccc3)CC2)cc1	PLC-gamma1 inh 10.1 | PLCg1 ctr inactive | PLCbeta3 conf inactive
Cc1cc(Cl)ccc1NC(=O)Nc1c(C)n(-c2ccccc2)c(=O)n1C	PLC-gamma1 inh 9.6 | PLCg1 ctr inactive | PLCbeta3 conf inactive
Nc1ncnc2c1ncn2[C@@H]1O[C@H](COP(=O)(O)O)[C@@H](O)[C@H]1O	PLC-gamma1 inh 39 | PLCg1 ctr 48 | PLCbeta3 conf inactive
COc1cc(Cl)ccc1NC(=S)N(CCN1CCOCC1)C1CCN(C(C)=O)CC1	PLC-gamma1 inh 11 | PLCg1 ctr inactive | PLCbeta3 conf inactive
CC(C)c1ccc(NC(=O)C(c2ccccc2)N(Cc2ccco2)C(=O)CC2NC(=O)NC2=O)cc1 (stereo unspecified)	none
CCS(=O)(=O)c1nc(S(=O)(=O)c2ccc(Cl)cc2)c(N2CCN(C)CC2)s1	none
CC(SC(=S)N1CCOCC1)C(=O)O (stereo unspecified)	PLC-gamma1 inh 12.1 | PLCg1 ctr inactive | PLCbeta3 conf inactive
CCOC(=O)C1(Cc2ccccc2)CCN(Cc2cccc(C#N)c2)CC1	none
Cc1cc(C)c(NC(=O)Nc2ccccc2C)c(Cl)c1	none
CCOC(=O)C1CCN(C(=O)c2ccc(Br)o2)CC1	PLC-gamma1 inh 10 | PLCg1 ctr inactive | PLCbeta3 conf inactive
C[C@H]1CCC(=O)N([C@H](COc2ccccc2)Cc2ccccc2)CC1	PLC-gamma1 inh 11 | PLCg1 ctr inactive | PLCbeta3 conf inactive
CC(=O)Nc1ccc(S(=O)(=O)Nc2nc(C)nc3sc(C)c(C)c23)cc1	none
COc1ccc(CNC(=O)C2CCC(CNS(=O)(=O)c3ccc(C)cc3)CC2)cc1 (stereo unspecified)	PLC-gamma1 inh 10 | PLCg1 ctr inactive | PLCbeta3 conf inactive
Cc1ccc(-c2nn(-c3ccccc3)cc2C=C2SC(=S)N(CCS(=O)(=O)O)C2=O)cc1	none
Cc1ccc(C(=O)C=Cc2ccc3c(c2)OCO3)c(C)c1	none
O=C(O)c1ccc(NC2=C/C(=N/S(=O)(=O)c3ccccc3)c3ccccc3C2=O)cc1	PLC-gamma1 inh 11 | PLCg1 ctr 18 | PLCbeta3 conf inactive
CCOCCCNC(=O)CN1CCN(S(=O)(=O)c2ccc3c(c2)CCC3)CC1	PLC-gamma1 inh 9.6 | PLCg1 ctr inactive | PLCbeta3 conf inactive
COc1cc(OC)cc(C(=O)NCC(=O)NC(C)c2ccccc2)c1 (stereo unspecified)	none
COc1cccc(C(C)(O)c2nc(-c3cc4ccccc4o3)cs2)c1 (stereo unspecified)	none
COc1ccc(C2Nc3cccc4cccc(c34)N2)cc1	none
COCCNC(=O)Cn1nc(-c2ccc(Cl)cc2)c2ccccc2c1=O	PLC-gamma1 inh 11.6 | PLCg1 ctr inactive | PLCbeta3 conf inactive
COc1ccc(NS(=O)(=O)c2cccc(C(=O)NCCCn3ccnc3)c2)cc1	PLC-gamma1 inh 11 | PLCg1 ctr inactive | PLCbeta3 conf inactive
COc1cccc(NC(=O)N2CCN(c3nnnn3-c3ccccc3)CC2)c1	PLC-gamma1 inh 10.5 | PLCg1 ctr inactive | PLCbeta3 conf inactive
